According to PubChem BioAssay AID1159580 (chemical genetic matrix, 2015):
Out of some 5,500 compounds screened, about 2,000 (36%) were called active. Not shown: some 18% with an inconclusive outcome. No stated cut-off is given here; in the data, active means normalized growth mostly below about 0.91 (no sharp cut-off); inconclusive means no clear call, values can overlap the other calls; inactive means mostly above about 0.92. The list shows a part of the results.

Assay: chemical genetic growth profiling, strain panel (AID 1159580);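 further: tested at 20 µM; growth read once vehicle control cultures reached saturation at 30 °C; 1 = growth at the plate median or of vehicle wells; lower values mean less growth of the strain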
Details: S. cerevisiae deletion strains, growth OD
[1] = locus YAL013W, strain DEP1, hits give low values
[2] = locus YAL040C, strain CLN3, hits give low values
[3] = locus YCL061C, strain MRC1 (second series), hits give low values
[4] = locus YER002W, strain NOP16, hits give low values
[5] = locus YMR263W, strain SAP30, hits give low values
[6] = locus YNL175C, strain NOP13, hits give low values
[7] = locus YNL197C, strain WHI3, hits give low values
[8] = locus YNL224C, strain SQS1, hits give low values
[9] = locus YOR083W, strain WHI5 (second series), hits give low values
[10] = locus YPL055C, strain LGE1, hits give low values

Measured: normalized growth

c1ccc2nc(C3=NCCN3)ccc2c1
inactive: [1] 0.99 | [2] 1.04 | [3] 0.986 | [4] 0.993 | locus YGR229C, strain SMI1, hits give low values 0.955 | [5] 0.982 | [6] 0.995 | [7] 0.996 | [8] 0.993 | [9] 1 | [10] 1.01 | locus YPL241C, strain CIN2, hits give low values 0.987

NC(=O)CN1CC(O)CC1=O (stereo not given)
inactive: [1] 1 | [2] 1 | [3] 1 | locus YDR363W, strain ESC2, hits give low values 0.995 | [4] 1.01 | locus YGR078C, strain PAC10, hits give low values 1.02 | locus YJR075W, strain HOC1, hits give low values 1.01 | [5] 1 | [6] 1.01 | [7] 1.01 | [8] 1 | [9] 1 | [10] 1.01
